Results as given in PubChem BioAssay AID1159580 (chemical genetic matrix, 2015).
Hit rate of the full screen: of about 5,500 compounds, about 2,000 (36%) were called active. Another 18% or so got no clear call; they are omitted. Rule as the data show it: active = normalized growth mostly below about 0.91 (no sharp cut-off); inconclusive = no clear call, values can overlap the other calls; inactive = mostly above about 0.92. The list shows a part of the results.

Assay: chemical genetic growth profiling, strain panel (AID 1159580);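 also: tested at 20 µM; growth read once vehicle control cultures reached saturation at 30 °C; 1 = growth at the plate median or of vehicle wells; lower values mean less growth of the strain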
Settings: S. cerevisiae deletion strains, growth OD

Measured: normalized growth

COc1c2c(nc3ccccc13)OC(C(C)(O)CO)C2 (stereo not given)
inactive: locus YAL040C, strain CLN3, active compounds read low 1.01 | locus YCL061C, strain MRC1 (second series), active compounds read low 1.01 | locus YDR363W, strain ESC2, active compounds read low 0.993 | locus YER002W, strain NOP16, active compounds read low 1.01 | locus YJR075W, strain HOC1, active compounds read low 0.994 | locus YMR263W, strain SAP30, active compounds read low 0.998 | locus YMR307W, strain GAS1, active compounds read low 1.01 | locus YNL128W, strain TEP1, active compounds read low 1.02 | locus YNL153C, strain GIM3, active compounds read low 1.04 | locus YNL175C, strain NOP13, active compounds read low 1.01 | locus YNL197C, strain WHI3, active compounds read low 1.01 | locus YNL224C, strain SQS1, active compounds read low 1.01 | locus YOR083W, strain WHI5 (second series), active compounds read low 1 | locus YPL055C, strain LGE1, active compounds read low 0.99 | locus YPL241C, strain CIN2, active compounds read low 1
